# According to the supplement of paper PMC12494721:
# Counter-ions that a name gives are not always drawn.
# Columns and labels:
# Conditions in all cases: 20 µM; incubation time: 27 h, anaerobic, 37 °C;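 for the amine columns active = adjusted P below 0.05 in both replicates with a change the same way and a mean fold change under 0.8 or over 1.25; inactive = the rest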
# [1] = test system: Clostridium sporogenes DSM 1664; test: growth (OD595) fold change vs plate DMSO controls (fold change (ratio)); higher = more growth
# How it was run: (§1)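 The measure reported is growth, taken as fold change against the median of DMSO controls on the same plate. Anaerobic mGAM cultures in 96-well plates (27 h, 37 °C) were read at 595 nm, blank-subtracted, corrected for compound background using 20 µM compound solutions in water, and multiplied by a calibration factor of 5 to give OD. Any fold change above 1.5 became NA, and 2 biological replicates were averaged.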
# Escherichia coli IAI1 [2] = test: as above
# How it was run: as §1
# [3] = test system: Klebsiella aerogenes DSM 30053; test: as above
# How it was run: as §1
# [4] = test system: Ruminococcus gnavus DSM 108212; test: as above
# How it was run: as §1
# [5] = test system: Klebsiella aerogenes DSM 30053; test: fold change of Histamine concentration vs plate DMSO controls (fold change (ratio)); higher = more amine produced, active = hit call of the paper (significant change in both replicates, either direction)
# How it was run: (§2)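 Amine values are fold changes relative to DMSO-only wells on the same plate. They derive from 27 h, 37 °C anaerobic mGAM cultures of four gut bacterial strains in 80 µL wells, dosed at 20 µM final, or 50 µM final for sweeteners. Extraction of the whole culture, LC–triple-quadrupole MS in dynamic MRM mode, external calibration curves and within-batch drift correction were used, with 2 biological replicates averaged.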
# [6] = test system: Clostridium sporogenes DSM 1664; test: fold change of Tryptamine concentration vs plate DMSO controls (fold change (ratio)); higher = more amine produced, active = hit call of the paper (significant change in both replicates, either direction)
# How it was run: as §2
# [7] = test system: Ruminococcus gnavus DSM 108212; test: as above
# How it was run: as §2
# Escherichia coli IAI1 [8] = test: fold change of Putrescine concentration vs plate DMSO controls (fold change (ratio)); higher = more amine produced, active = hit call of the paper (significant change in both replicates, either direction)
# How it was run: as §2
# [9] = test system: Klebsiella aerogenes DSM 30053; test: as above
# How it was run: as §2
# Escherichia coli IAI1 [10] = test: fold change of Cadaverine concentration vs plate DMSO controls (fold change (ratio)); higher = more amine produced, active = hit call of the paper (significant change in both replicates, either direction)
# How it was run: as §2
# [11] = test system: Klebsiella aerogenes DSM 30053; test: as above
# How it was run: as §2
# [12] = test system: Ruminococcus gnavus DSM 108212; test: fold change of 2-Phenylethylamine concentration vs plate DMSO controls (fold change (ratio)); higher = more amine produced, active = hit call of the paper (significant change in both replicates, either direction)
# How it was run: as §2
SMILES,growth [1],growth (Escherichia coli IAI1 [2]),growth [3],growth [4],fold change of Histamine concentration [5],fold change of Tryptamine concentration [6],fold change of Tryptamine concentration [7],fold change of Putrescine concentration (Escherichia coli IAI1 [8]),fold change of Putrescine concentration [9],fold change of Cadaverine concentration (Escherichia coli IAI1 [10]),fold change of Cadaverine concentration [11],fold change of 2-Phenylethylamine concentration [12]
CC(C)(N)Cc1ccccc1 [Phentermine hydrochloride],0.937,0.981,1.24,0.221,0.896 (inactive),1.03 (inactive),0.176 (active),0.983 (inactive),1.01 (inactive),1.05 (inactive),1.05 (inactive),0.213 (active)
Cc1ccc(/N=C/N(C)/C=N/c2ccc(C)cc2C)c(C)c1,0.953,1.05,1.03,1.06,1.03 (inactive),0.98 (inactive),0.939 (inactive),0.981 (inactive),1.01 (inactive),1.01 (inactive),0.991 (inactive),0.926 (inactive)
N#Cc1c[nH]cc1-c1cccc2c1OC(F)(F)O2,0.873,0.959,0.984,1.17,1.01 (inactive),1.03 (inactive),0.939 (inactive),0.993 (inactive),0.977 (inactive),1.08 (inactive),0.981 (inactive),0.972 (inactive)
Oc1ccccc1-c1ccccc1,1,1.12,0.949,1.21,0.959 (inactive),0.993 (inactive),0.973 (inactive),0.955 (inactive),0.993 (inactive),1.01 (inactive),0.998 (inactive),0.965 (inactive)
CC(C)(C)C(O)C(Oc1ccc(Cl)cc1)n1cncn1 (centres undefined),0.989,1.11,0.994,0.928,0.993 (inactive),0.962 (inactive),0.998 (inactive),1.08 (inactive),0.999 (inactive),0.937 (inactive),1 (inactive),0.975 (inactive)
Oc1cc(Cl)ccc1Oc1ccc(Cl)cc1Cl [Triclosan],0.874,0.0332,0.299,1.21,0.0779 (active),0.699 (inactive),0.715 (active),0.258 (active),0.248 (active),1.13 (inactive),0.828 (inactive),0.734 (active)
NC(=O)CN1CCCC1=O [Piracetam],1.08,0.995,0.984,1.11,1.04 (inactive),1.01 (inactive),1.02 (inactive),1.04 (inactive),1.01 (inactive),0.997 (inactive),0.985 (inactive),1.01 (inactive)
CC(C)OC(=O)C(C(=O)OC(C)C)=C1SCCS1,1.07,0.971,1.02,1.08,0.989 (inactive),0.999 (inactive),1 (inactive),1.02 (inactive),1 (inactive),0.976 (inactive),1 (inactive),0.956 (inactive)
C[N+](C)(C)CCCl,1.05,0.994,0.986,0.97,1.01 (inactive),1.03 (inactive),1.06 (inactive),0.949 (inactive),0.82 (inactive),0.863 (inactive),1.08 (inactive),1.06 (inactive)
NCC1(CC(=O)O)CCCCC1 [Gabapentin],1.14,1.15,1.03,1,1.04 (inactive),0.986 (inactive),1.03 (inactive),1.03 (inactive),1 (inactive),1.02 (inactive),0.985 (inactive),1.07 (inactive)
c1cc2ccc3cccc4ccc(c1)c2c34 [Pyrene],1.01,0.96,0.997,0.936,0.993 (inactive),0.953 (inactive),1.03 (inactive),1.01 (inactive),1.05 (inactive),0.969 (inactive),1.03 (inactive),1 (inactive)
CC1(C)C(C(=O)OC(C#N)c2cccc(Oc3ccccc3)c2)C1(C)C (centres undefined),0.931,1.02,1.01,1.15,1 (inactive),1.06 (inactive),1.17 (inactive),0.937 (inactive),0.987 (inactive),0.982 (inactive),1 (inactive),1.25 (inactive)
CC(C)(C)NCC(O)c1cc(Cl)c(N)c(Cl)c1 (centres undefined) [Clenbuterol hydrochloride],1.03,1.02,1.01,1.13,0.983 (inactive),0.986 (inactive),1.02 (inactive),0.991 (inactive),0.983 (inactive),0.987 (inactive),1 (inactive),1.02 (inactive)
CC(=O)O[C@H]1C[C@@H]2CC[C@@H]3[C@H](CC[C@@]4(C)[C@H]3C[C@H]([N+]3(C)CCCCC3)[C@@H]4OC(C)=O)[C@@]2(C)C[C@@H]1[N+]1(C)CCCCC1 [Pancuronium bromide],0.918,1.08,1.1,1.08,0.905 (inactive),1.04 (inactive),1.07 (inactive),1.07 (inactive),0.983 (inactive),0.957 (inactive),1.03 (inactive),1.08 (inactive)
Cc1ccccc1[N+](=O)[O-] [2-Nitrotoluene],0.884,0.993,0.968,0.984,0.994 (inactive),0.993 (inactive),0.981 (inactive),0.996 (inactive),1.01 (inactive),1.01 (inactive),0.993 (inactive),0.978 (inactive)
C=CC(N)=O [Acrylamide],0.971,0.969,0.977,0.973,0.995 (inactive),1.03 (inactive),0.999 (inactive),0.967 (inactive),0.987 (inactive),1.04 (inactive),0.972 (inactive),1.03 (inactive)
CC(=O)[C@H]1CC[C@H]2[C@@H]3CC[C@H]4C[C@H](O)CC[C@]4(C)[C@H]3C(=O)C[C@]12C [Alfaxalone],1.12,1.03,1.02,1.13,1.06 (inactive),0.957 (inactive),0.959 (inactive),0.994 (inactive),1.06 (inactive),1 (inactive),1.02 (inactive),0.913 (inactive)
O=C(Nc1ccccc1-c1ccc(Cl)cc1)c1cccnc1Cl,0.923,1.02,0.996,0.965,0.953 (inactive),0.954 (inactive),0.949 (inactive),1 (inactive),0.985 (inactive),0.979 (inactive),0.999 (inactive),0.916 (inactive)
CC(C)N(CCC(C(N)=O)(c1ccccc1)c1ccccn1)C(C)C (centres undefined) [Disopyramide],1.08,1.04,1.01,0.817,0.927 (inactive),0.996 (inactive),1 (inactive),1.06 (inactive),0.996 (inactive),1.01 (inactive),1 (inactive),0.972 (inactive)
O=[N+]([O-])c1cc(C(F)(F)F)c(Cl)c([N+](=O)[O-])c1Nc1ncc(C(F)(F)F)cc1Cl,0.825,0.986,0.991,1.18,1.07 (inactive),0.464 (inactive),0.887 (inactive),1.05 (inactive),1.05 (inactive),1.15 (inactive),1.02 (inactive),0.826 (inactive)
COc1ccc(OC)c(C(O)C(C)N)c1 (centres undefined) [Methoxamine hydrochloride],0.777,0.736,0.696,0.0622,1.06 (inactive),1.07 (inactive),0.161 (active),1.05 (inactive),1 (inactive),0.968 (inactive),0.988 (inactive),0.165 (active)
CC1COC(Cn2cncn2)(c2ccc(Oc3ccc(Cl)cc3)cc2Cl)O1 (centres undefined),1.16,1.02,1.01,1.13,1.01 (inactive),0.964 (inactive),0.934 (inactive),1.02 (inactive),0.996 (inactive),0.995 (inactive),0.995 (inactive),0.954 (inactive)
C#CCN(C)[C@H](C)Cc1ccccc1 [Selegiline hydrochloride],0.986,1.05,1.02,0.963,0.982 (inactive),1.11 (inactive),1.05 (inactive),1.07 (inactive),0.975 (inactive),1.03 (inactive),1.01 (inactive),1.06 (inactive)
NC(=O)C[S+]([O-])C(c1ccccc1)c1ccccc1 (centres undefined) [Modafinil],0.82,0.705,0.712,0.795,0.949 (inactive),1.1 (inactive),1.03 (inactive),1.01 (inactive),0.987 (inactive),0.99 (inactive),1 (inactive),1.06 (inactive)
CCNC1(c2cccs2)CCCCC1=O (centres undefined) [Tiletamine hydrochloride],1.04,1,0.995,1.15,1.03 (inactive),1.04 (inactive),1.02 (inactive),0.955 (inactive),1.01 (inactive),0.995 (inactive),1.01 (inactive),1 (inactive)
CCCCCCCCCCCCN=C(N)N,1.1,0.995,1.02,1.19,1.03 (inactive),0.927 (inactive),0.896 (inactive),1.01 (inactive),1.06 (inactive),0.951 (inactive),1.03 (inactive),0.893 (inactive)
C=CC[C@]1(O)CC[C@H]2[C@@H]3CCC4=CC(=O)CCC4=C3C=C[C@@]21C [Altrenogest],0.998,0.987,1.05,0.827,0.926 (inactive),1.02 (inactive),1 (inactive),1.09 (inactive),1.01 (inactive),1.42 (inactive),1.01 (inactive),0.978 (inactive)
